# Measured values as given in PubChem BioAssay AID1347074 (Center for Chemical Genomics, University of Michigan, 2019).
# Hit rate of the full screen: of about 47,000 compounds, about 2,800 (6%) were called active. No stated cut-off is given here; in the data, active means z-score above about 3 (passing the limit was not always enough); inactive means the rest. Shown is part of a subset that was picked to be rich in actives.
# Target: Endoribonuclease Dicer (Homo sapiens) (UniProt Q9UPY3)
# Assay: Dicer cleavage of pre-miR-21 blockers – biochemical, cat-ELCCA, chemiluminescence, primary screen (AID 1347074);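 further: plate controls were vehicle for no effect and no enzyme for full effect; higher signal means more uncleaved substrate so more Dicer inhibition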
# Conditions: cat-ELCCA pre-miR-21 Dicer processing, at 25 µM, stronger effect = higher value
# Sequence of Endoribonuclease Dicer (Homo sapiens) (Q9UPY3 whole entry, looked up): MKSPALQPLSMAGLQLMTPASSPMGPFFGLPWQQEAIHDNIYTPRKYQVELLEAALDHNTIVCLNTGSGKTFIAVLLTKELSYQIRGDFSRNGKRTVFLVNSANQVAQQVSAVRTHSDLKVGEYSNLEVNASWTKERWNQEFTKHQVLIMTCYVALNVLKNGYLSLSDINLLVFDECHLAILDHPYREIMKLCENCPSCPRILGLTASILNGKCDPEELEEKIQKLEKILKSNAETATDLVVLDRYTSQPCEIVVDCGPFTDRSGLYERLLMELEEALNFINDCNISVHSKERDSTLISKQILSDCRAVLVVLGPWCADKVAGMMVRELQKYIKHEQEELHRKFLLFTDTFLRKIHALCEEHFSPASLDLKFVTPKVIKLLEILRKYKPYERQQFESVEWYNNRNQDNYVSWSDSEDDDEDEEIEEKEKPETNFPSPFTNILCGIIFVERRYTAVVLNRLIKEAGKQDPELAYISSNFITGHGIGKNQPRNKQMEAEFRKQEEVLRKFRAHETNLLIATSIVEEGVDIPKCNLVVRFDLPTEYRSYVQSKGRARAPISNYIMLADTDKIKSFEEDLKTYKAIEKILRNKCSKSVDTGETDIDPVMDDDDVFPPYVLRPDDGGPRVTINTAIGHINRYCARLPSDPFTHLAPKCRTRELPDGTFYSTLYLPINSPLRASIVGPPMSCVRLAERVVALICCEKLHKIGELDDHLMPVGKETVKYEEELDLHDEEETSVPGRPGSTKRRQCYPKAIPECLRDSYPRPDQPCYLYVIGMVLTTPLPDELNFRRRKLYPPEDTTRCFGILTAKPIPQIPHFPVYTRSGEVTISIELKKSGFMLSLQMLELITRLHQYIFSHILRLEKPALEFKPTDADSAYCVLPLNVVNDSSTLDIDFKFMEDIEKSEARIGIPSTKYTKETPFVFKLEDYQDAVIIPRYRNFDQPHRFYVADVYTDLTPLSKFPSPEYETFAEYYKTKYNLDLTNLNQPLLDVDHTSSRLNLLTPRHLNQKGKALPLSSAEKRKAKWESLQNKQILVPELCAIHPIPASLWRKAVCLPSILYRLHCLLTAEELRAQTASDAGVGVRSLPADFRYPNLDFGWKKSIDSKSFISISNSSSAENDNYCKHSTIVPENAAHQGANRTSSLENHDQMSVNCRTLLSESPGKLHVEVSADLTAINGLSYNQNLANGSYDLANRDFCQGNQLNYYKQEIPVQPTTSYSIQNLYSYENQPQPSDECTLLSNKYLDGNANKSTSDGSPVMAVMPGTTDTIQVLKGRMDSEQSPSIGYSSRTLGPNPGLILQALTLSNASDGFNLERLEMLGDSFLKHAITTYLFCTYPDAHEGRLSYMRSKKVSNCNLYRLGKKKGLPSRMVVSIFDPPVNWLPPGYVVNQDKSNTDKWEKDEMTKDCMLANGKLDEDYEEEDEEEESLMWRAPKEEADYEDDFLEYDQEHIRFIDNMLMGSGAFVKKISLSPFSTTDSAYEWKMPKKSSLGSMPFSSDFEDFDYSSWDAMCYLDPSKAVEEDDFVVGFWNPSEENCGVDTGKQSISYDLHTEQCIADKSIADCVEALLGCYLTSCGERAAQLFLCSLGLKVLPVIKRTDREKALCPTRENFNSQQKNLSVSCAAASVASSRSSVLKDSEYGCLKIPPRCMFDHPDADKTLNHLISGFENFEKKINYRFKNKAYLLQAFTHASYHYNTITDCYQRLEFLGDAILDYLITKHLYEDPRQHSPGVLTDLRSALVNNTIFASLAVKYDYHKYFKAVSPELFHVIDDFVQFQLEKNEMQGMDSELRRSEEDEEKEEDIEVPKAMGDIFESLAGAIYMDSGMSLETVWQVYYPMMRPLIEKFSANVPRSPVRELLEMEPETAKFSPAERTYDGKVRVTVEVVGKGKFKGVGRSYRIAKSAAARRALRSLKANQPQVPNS
row,Compound,z-score
1,Cc1cc(C)c(C#N)c(Sc2ccc(Cl)cc2)n1,-0.54 (inactive)
2,Cc1oc(C(C)(C)C)cc1C(=O)Nc1ccc(SCc2cccc(Cl)c2F)cc1,-1.58 (inactive)
3,CN(C)NC(=O)c1csnc1-c1c(Cl)cccc1Cl,3.48 (active)
4,CCCc1nnc(N2C(=O)c3oc4ccc(F)cc4c(=O)c3C2c2ccc(OC)cc2)s1 (configuration not stated),1.52 (inactive)
5,Cc1oc2cc(Br)c(O)cc2c1C(=O)OC(C)C,3.81 (active)
6,Cc1cccn2cc(-c3cccc(S(=O)(=O)N4CCCCC4)c3)nc12,0.61 (inactive)
7,COC(=O)c1cc(OC)c(OC)cc1N1C(=O)c2ccccc2C1=O,0.34 (inactive)
8,COC(=O)C(Cc1c[nH]c2ccccc12)NC(=O)CN1CCCCC1 (configuration not stated),4.61 (active)
9,C/C(=N\OC(=O)Nc1ccc(Cl)cc1)c1cc(-c2ccccc2)no1,-0.26 (inactive)
10,O=C1CCCC2=C1C(c1ccc([N+](=O)[O-])o1)Nc1ccc(C(=O)c3ccccc3)cc1N2 (configuration not stated),4.19 (active)
11,CCOC(=O)Cc1csc(NC(=O)Nc2cccc3ccccc23)n1,6.9 (inactive)
12,Cn1c2c(c(=O)n(C)c1=O)C(C(=O)Nc1ccc(Cl)cc1)CC(=O)N2 (configuration not stated),1.36 (inactive)
13,CSC(=NCc1ccco1)Nc1ccc(Cl)cc1,2.16 (inactive)
14,Cn1c(-c2ccccc2)nc2c(c1=O)C1(CCCCC1)Cc1ccccc1-2,-0.41 (inactive)
15,COc1ccc(-c2c(-c3ccccc3)oc3ncnc(N)c23)cc1,4.1 (active)
16,O=C(NCc1ccccn1)C(=O)Nc1cccc(Br)c1,1.05 (inactive)
17,COCCCNC(=S)Nc1ccc(C)cc1C,-0.42 (inactive)
18,Oc1ccccc1C1=NN2C(C1)c1cc(Br)ccc1OC2c1ccncc1 (configuration not stated),12.7 (active)
19,Cc1cc(C)n(C(C)C(=O)Nc2ccc(F)cc2)c(=O)n1 (configuration not stated),2.63 (inactive)
20,COc1ccc(Nc2nc3ccccc3nc2NS(=O)(=O)c2ccccc2)cc1OC,1.78 (inactive)
21,CC1=C(C(=O)OCCc2ccccc2)C(c2cccs2)C2=C(CCCC2=O)N1 (configuration not stated),0.14 (inactive)
22,CC(C)=NNS(=O)(=O)c1ccc(C)cc1,-6.01 (inactive)
23,Cc1ccc2nsnc2c1S(=O)(=O)Nc1ccc(Br)cc1,5.39 (active)
24,COc1ccc(/C=C/c2noc(-c3ccccc3O)n2)cc1OC,0.89 (inactive)
25,O=S(=O)(c1cccc(-c2cn3ccccc3n2)c1)N1CCCC1,-0.49 (inactive)

row,Compound,z-score
1,Cc1cc(Br)c(NC(=O)c2ccc(Cl)cc2)c(Br)c1,4.71 (active)
2,CC1([N+](=O)[O-])COC(c2ccccc2)OC1 (configuration not stated),1.75 (inactive)
3,C=CCn1c(Oc2ccccc2Cl)nc2c1c(=O)n(C)c(=O)n2C,0.6 (inactive)
4,C(#CCN1CCCCC1)COC(c1ccccc1)c1ccccc1,4.06 (active)
5,COc1ccc(OCCn2cc(C(=O)C3CC3)c3ccccc32)cc1,3.94 (active)
6,COc1ccc(NC(=O)NCc2c(-c3ccccc3)noc2C)cc1OC1CCCC1,-0.22 (inactive)
7,C#CC(CCN1CCCCC1)(OC)c1ccccc1 (configuration not stated),-0.6 (inactive)
8,C/C(=N\NC1=NCCCN1)c1ccc(Cl)cc1,-0.42 (inactive)
9,CC(C)(C)c1cc(N/C=C/c2nnnn2-c2ccccc2)no1,-0.3 (inactive)
10,CSc1nnc(/N=C/c2ccccc2O)s1,0.16 (inactive)
11,CCN1/C(=C\C=C\c2scc[n+]2CC)Sc2c1ccc1ccccc21,-2.64 (inactive)
12,O=C1c2ccc3c4c(ccc(c24)C(=O)N1c1ccccc1)C(=O)N(c1ccccc1)C3=O,-0.71 (inactive)
13,O=C(CC1(O)C(=O)Nc2ccccc21)c1ccc(F)cc1 (configuration not stated),-0.42 (inactive)
14,CC1(C)Cc2c(C#N)c(SCc3nc4ccccc4[nH]3)nc(N3CCOCC3)c2CO1,-1.2 (inactive)
15,Cc1ccc(C(=O)CC2(O)C(=O)N(CN3CCCCC3)c3ccc(Br)cc32)cc1 (configuration not stated),0.51 (inactive)
16,O=C1CC(N2CCN(C(c3ccccc3)c3ccccc3)CC2)C(=O)N1c1cccc(Cl)c1 (configuration not stated),-0.21 (inactive)
17,N#C/C(=C\N1CCOCC1)S(=O)(=O)Cc1ccc(Cl)cc1,-1.52 (inactive)
18,CC(C(=O)N1CCCC1)N1c2cccc3cccc(c23)S1(=O)=O (configuration not stated),-0.76 (inactive)
19,COC(=O)c1c(NC(=O)CCCOc2ccc(Cl)cc2)sc2c1CCCC2,4.01 (active)
20,O=c1c(-c2ccc(OC3O[C@H](CO)[C@@H](O)[C@H](O)[C@H]3O)cc2)coc2cc(O)cc(O)c12 (some centres not stated),0.24 (inactive)
21,CCCCCOC(=O)COc1ccc2c(=O)c(Oc3cccc(C)c3)coc2c1,-1.17 (inactive)
22,CCOc1ccc(NS(=O)(=O)c2ccc(Cl)cc2)cc1,0.5 (inactive)
23,O=C(Nc1cccc(C(F)(F)F)c1)Nc1ccccc1SCc1ccc(Cl)cc1,-1.32 (inactive)
24,COc1ccc(-c2cnc3cc(-c4ccc(Cl)cc4)nn3c2N)cc1OC,1.34 (inactive)
25,CCCc1c(C)nc2scc(-c3ccc(Cl)cc3)n2c1=O,1.65 (inactive)

row,Compound,z-score
1,CC1CCN(C(=S)NC2CC3CCC2C3)CC1 (configuration not stated),2.37 (inactive)
2,CCOC(=O)Cc1csc(NC(=O)Nc2ccccc2)n1,-0.51 (inactive)
3,C/C(=N\NC(=S)Nc1cccc(F)c1)c1ccco1,5.72 (active)
4,CN(C)[C@@H]1C(=O)C(C(N)=O)=C(O)[C@@]2(O)C(=O)C3=C(O)c4c(O)ccc(Cl)c4[C@@H](O)[C@H]3C[C@@H]12,0.22 (inactive)
5,Cc1cccc(C)c1NC(=S)NCCC(=O)O,1.63 (inactive)
6,CC(=O)N1CCc2cc(NC(=S)Nc3ccccc3Cl)ccc21,0.03 (inactive)
7,COC(OC)c1nc(SCc2ccc(Cl)cc2)ncc1C(=O)O,-1.32 (inactive)
8,CSc1sc(C(=O)NN)cc1C#N,1.26 (inactive)
9,CCCCN1C(=O)C(c2c(C)[nH]n(-c3ccccc3)c2=O)(C(F)(F)F)C2=C1CC(C)(C)CC2=O (configuration not stated),-2.96 (inactive)
10,Clc1ccc(-c2nn3c(-c4ccc(Cl)cc4)nnc3s2)cc1,0.14 (inactive)
11,Cc1ccccc1CN1C=C(C(N)=O)C(C(F)(F)F)CC1 (configuration not stated),-0.6 (inactive)
12,O=C1/C(=C/c2ccc3c(c2)OCO3)CCC/C1=C\c1ccc2c(c1)OCO2,-1.56 (inactive)
13,CCOC(=O)c1c(C)n(CCOc2ccc(F)cc2)c2ccc(O)cc12,4.76 (active)
14,NNC(=O)Cn1nnc(-c2cccc(Cl)c2Cl)n1,7.9 (inactive)
15,Cc1noc(C)c1S(=O)(=O)N(C)C1CCCCC1,0.73 (inactive)
16,COc1ccc(-c2cc(C(F)(F)F)nc(SCC(=O)NC3CCCC3)n2)cc1OC,1.64 (inactive)
17,O=C1c2oc3ccccc3c(=O)c2C(c2cccc(O)c2)N1c1ccccn1 (configuration not stated),3.7 (active)
18,CCCNC(=O)NNC(=O)Cn1nnc(N2CCOCC2)n1,11.9 (inactive)
19,CC(C)NC(=O)NNc1cc(N(C)C)c(C#N)c(N(C)C)n1,-3.01 (inactive)
20,Cc1ccc(NC(=O)Nc2cc(-c3ccccc3)nn2C)cc1Cl,0.04 (inactive)
21,CC1(C)N=C(N)N=C(N)N1c1ccccc1C(F)(F)F,1.59 (inactive)
22,Clc1ccc(CNc2nc3ccccc3n2CCN2CCOCC2)cc1,3.51 (active)
23,Cc1cc(C)c2c(c1)-c1cc(C)nn1C(c1ccc(O)cc1)N2 (configuration not stated),2.1 (inactive)
24,Cc1ccc(-c2nnc(N3CCOCC3)c3ccccc23)cc1S(=O)(=O)N1CCCCC1,-4.68 (inactive)
25,CC(=O)c1ccc(OCc2ccc(Cl)c(Cl)c2)c(C)c1O,-0.27 (inactive)

row,Compound,z-score
1,Cn1c(SCC(=O)Nc2cccc(C(F)(F)F)c2)nnc1SCC(=O)Nc1cccc(C(F)(F)F)c1,-0.05 (inactive)
2,O=C1CC(c2ccccc2)Cc2nc(N3CCN(Cc4ccc5c(c4)OCO5)CC3)ncc21 (configuration not stated),-1.59 (inactive)
3,CCCCOc1cc(O)c2c(=O)cc(-c3ccccc3)oc2c1,-0.66 (inactive)
4,N#CC1=C(N)Oc2cc(O)ccc2C1c1cccc(Br)c1 (configuration not stated),-2.59 (inactive)
5,CCOC(=O)c1c(NC(=O)C2CCCN2S(=O)(=O)c2ccccc2)sc(C)c1C (configuration not stated),42.8 (inactive)
6,CCc1ccnc(NS(=O)(=O)c2ccc3c(c2)OCCO3)c1,0.59 (inactive)
7,O=C(O/N=C(/Cc1ccccc1)C(F)(F)F)c1ccc(Cl)cc1,-0.11 (inactive)
8,COc1nc(NC(=O)NS(=O)(=O)c2ccccc2C(F)(F)F)nc(C23CC4CC(CC(C4)C2)C3)n1,-0.58 (inactive)
9,Cc1[nH]n(C)c(=O)c1C(=O)c1c(-c2c(Cl)cccc2Cl)noc1C,-0.59 (inactive)
10,O=C1C2=C(Nc3ccccc3S(=O)(=O)C2c2ccc(Cl)cc2)c2ccccc21 (configuration not stated),5.21 (active)
11,CCOC(=O)c1[nH]c2ccc([N+](=O)[O-])cc2c1CCC(=O)O,0.9 (inactive)
12,C/C(=N\NS(=O)(=O)c1ccc(Cl)cc1)c1cc(-c2ccccc2)no1,-0.51 (inactive)
13,O=C(N/C=C/c1ccsc1)Nc1cc(C(F)(F)F)cc(C(F)(F)F)c1,0.88 (inactive)
14,CCCCC#Cc1cncc(C(=O)O)c1,0.66 (inactive)
15,O=c1n(Cc2ccccc2)c2ccccc2n1Cc1ccccc1,-0.36 (inactive)
16,COc1ccc2c(c1)CCCC2=Nc1ccccc1C(F)(F)F,4.81 (active)
17,COc1cc(C2C3=C(CC(C)(C)CC3=O)Nc3ncnn32)ccc1OC(C)C (configuration not stated),3.67 (active)
18,CCOc1ccccc1C1Nc2c(C)cccc2-c2cc(C)nn21 (configuration not stated),4.42 (active)
19,CSc1sc(C(=O)c2ccc(Cl)cc2)c2c1C(=O)CCC2,-1.08 (inactive)
20,C=CCOc1ccc(C(=O)N(Cc2ccc(OC)cc2)C2CCS(=O)(=O)C2)cc1 (configuration not stated),1.67 (inactive)
21,CCOc1ccc(-c2nc(-c3ccc(C)nc3OC)no2)cc1,0.23 (inactive)
22,Cc1ccc(-c2cc3nccc(-c4ccccc4O)n3n2)cc1,3.02 (active)
